Results taken from PubChem BioAssay (Tox21).
Records with an inconclusive call do not appear. Active and inactive are the calls of the source. Unless noted, calls come from the whole dose curve; as a rule, active = well fitted curve in the direction sought with a large enough effect in the repeat runs; inconclusive = weak or mixed curves; inactive = no such curve, though single readings can be large; an effect the other way counts as inactive or inconclusive.

Assays:
[1] = qHTS assay to identify small molecule antagonists of the estrogen related receptor (ERR) signaling pathway from Tox21 library - cell viability counter screen (AID 1224834); note: nearly all actives have a fitted effect of over 30% in size
Summary of the method: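 Cytotoxicity of test substances is gauged in the same ERR cells used for the antagonist screen, after 17.5 h of compound treatment at 37 C, by CellTiter-Fluor fluorescence measured after 30 min.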

[2] = biological target: Luciferin 4-monooxygenase (Photinus pyralis) (UniProt P08659); assay: qHTS assay to identify small molecule inhibitors of firefly luciferase (AID 1224835); note: nearly all actives have a fitted effect of over 25% in size; note: potency is the fitted concentration of half-maximal effect
Summary of the method: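 Biochemical qHTS: compounds run as interplate titrations against purified firefly enzyme, with D-luciferin and ATP each at its KM concentration. Light output recorded by CCD imaging.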

[3] = qHTS assay to identify small molecule agonists of the constitutive androstane receptor (CAR) signaling pathway - cell viability counter screen (AID 1224836); note: nearly all actives have a fitted effect of over 45% in size
Summary of the method: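 Fluorescence from CellTiter-Fluor indicates live cells after 23 h exposure. The human hepatoma line expresses hCAR and a CYP2B6-2.2kb reporter. Incubation medium contains 0.75 uM PK11195 (final).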

[4] = qHTS assay to identify small molecule antagonists of the estrogen related receptor signaling pathway with the pleiotropic PPARgamma coactivator (PGC) from Tox21 10K library - cell viability counter screen (AID 1224840; active = well fitted cell-killing curve with a large enough effect in the repeat runs, not every such curve was filed as active; note: nearly all actives have a fitted effect of over 40% in size)
Summary of the method: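 Step one, plate 2,000 PGC/ERR cells per well; step two, incubate 6 h at 37 C/5% CO2; step three, pin-transfer compounds; step four, incubate 17.5 h; step five, add CellTiter-Fluor and read fluorescence after 30 min.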

[5] = qHTS assay to identify small molecule agonists of the hypoxia (HIF-1) signaling pathway - cell viability counter screen (AID 1224844; calls by dose curve; note: nearly all actives have a fitted effect of over 50% in size)
Summary of the method: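 Tox21 10K compounds were added to HRE-bla ME-180 cells (0.5% dialyzed FBS) and incubated 17 hrs at 37C; ATP-based CellTiter-Glo luminescence then reported cell viability in the same wells.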

[6] = qHTS assay to identify small molecule agonists of H2AX (AID 1224845; active = well fitted activation curve with a large enough effect in the signal ratio in the repeat runs, not every such curve was filed as active; the % refers to the signal ratio)
Summary of the method: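 Wild-type CHO-K1 cells, plated overnight, exposed 3hr at 37C to 15 concentrations (0.76% DMSO final). Lysed, then HTRF anti-pH2AX (S139) cryptate and anti-H2AX-d2 antibodies, 24 hr room temperature; 665/620 nm emission read.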

[7] = qHTS assay to identify small molecule agonists of the hypoxia (HIF-1) signaling pathway (AID 1224846; active = well fitted activation curve with a large enough effect in the signal ratio in the repeat runs, not every such curve was filed as active; the % refers to the signal ratio)
Summary of the method: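 Steps: seed ME-180 HRE-bla cells (2,000/well, 0.5% dialyzed FBS); incubate 5 hrs at 37C; pin-transfer compounds or DMSO; incubate 17 hrs; add LiveBLAzer B/G substrate CCF4-AM; measure reporter activation by FRET.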

[8] = qHTS assay to identify small molecule agonists of H2AX - cell viability counter screen (AID 1224847; calls by dose curve; note: top concentration of the series differs between compounds; nearly all actives have a fitted effect of over 30% in size)
Summary of the method: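 Viability of CHO-K1 (wild type) cells after 3 hr compound exposure was measured by CellTiter-Glo luminescence.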

[9] = qHTS RealTime-Glo MT Cell Viability Assay in HepG2 cells - 24 hour (AID 1224867); note: nearly all actives have a fitted effect of over 50% in size
Summary of the method: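 Luminescence read-out: viable HepG2 cells reduce a prosubstrate to a NanoLuc substrate, giving a signal proportional to live cell number. Reads taken at 0, 8, 16, 24, 32 and 40 h of compound exposure at 37 C.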

[10] = qHTS RealTime-Glo MT Cell Viability Assay in HEK293 cells - 32 hour (AID 1224868); note: top concentration of the series differs between compounds; nearly all actives have a fitted effect of over 50% in size
Summary of the method: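 Nonlytic real-time viability readout: viable cells convert prosubstrate to NanoLuc substrate, giving luminescence proportional to live cell number. HEK293, 600 cells/well, compound added after 5 h, continuous culture at 37 C.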

[11] = A CellTox Green Cytotoxicity Assay to monitor cytotoxicity in HEK293 cells - 0 hour (AID 1224869); note: nearly all actives have a fitted effect of over 50% in size
Summary of the method: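 Cytotoxicity was tracked continuously in HEK293 cells by a DNA-binding dye excluded from viable cells. Compounds were transferred in DMSO 5 h after seeding; fluorescence was recorded at intervals up to 40 h.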

[12] = qHTS RealTime-Glo MT Cell Viability Assay in HepG2 cells - 40 hour (AID 1224870); note: nearly all actives have a fitted effect of over 50% in size
Summary of the method: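 HepG2 cells (600/well) mixed with RealTime-Glo MT reagent, settled 5 h at 37 C/5% CO2 before compound addition. Nonlytic NanoLuc luminescence from viable-cell prosubstrate reduction read repeatedly during 40 h treatment at 37 C.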

[13] = biological target: Nuclear receptor subfamily 1 group I member 3 (Homo sapiens) (UniProt Q14994); assay: qHTS assay to identify small molecule agonists of the constitutive androstane receptor (CAR) signaling pathway (AID 1224839);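 note: HepG2 cells stably carrying human CAR and a CYP2B6 luciferase reporter; nearly all actives have a fitted effect of over 15% in size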
Summary of the method: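 Stable hCAR/CYP2B6-2.2kb HepG2 line in DMEM with 10% FBS; compounds (15 concentrations) and 0.75 uM PK11195 final, 24 h at 37 C/5% CO2, then ONE-Glo luminescence after 30 min.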

[14] = biological target: Thyrotropin receptor (Homo sapiens) (UniProt P16473); assay: qHTS assay to identify small molecule agonists of the thyroid stimulating hormone receptor (TSHR) signaling pathway (AID 1224843; calls by dose curve; note: nearly all actives have a fitted effect of over 45% in size)
Summary of the method: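 Steps: seed 800 TSHR-HEK293 cells per well; add test compound and hold 30 min at ambient temperature; dispense cAMP-d2 then anti-cAMP cryptate; incubate 1 h at ambient; measure fluorescence intensity.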

[15] = qHTS assay to identify small molecule antagonists of the constitutive androstane receptor (CAR) signaling pathway - cell viability counter screen (AID 1224837); note: nearly all actives have a fitted effect of over 45% in size
Summary of the method: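 Multiplexed cytotoxicity read-out for the CAR antagonist screen: double-stable HepG2-CYP2B6-hCAR cells co-treated with 50 nM CITCO (final) and compound over 15 concentrations, incubated 23 hr, then assessed by CellTiter-Fluor fluorescence.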

[16] = biological target: Nuclear receptor subfamily 1 group I member 3 (Homo sapiens) (UniProt Q14994); assay: qHTS assay to identify small molecule antagonists of the constitutive androstane receptor (CAR) signaling pathway (AID 1224838); note: nearly all actives have a fitted effect of over 40% in size
Summary of the method: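 Compounds were titrated across 15 concentrations onto HepG2 cells double-stably expressing hCAR and a CYP2B6-2.2kb reporter, together with 50 nM CITCO (final). After 24 h at 37 C, luciferase activity was measured by luminescence.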

[17] = qHTS assay to identify small molecule antagonists of the estrogen related receptor signaling pathway with the pleiotropic PPARgamma coactivator (PGC) from Tox21 10K library (AID 1224841; call rule not given here; note: potency is the fitted concentration of half-maximal effect)
Summary of the method: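 Antagonism in this quantitative HTS is taken from loss of luciferase signal in PGC/ERR cells. Cells (2,000/well) are treated with compounds in DMSO after a 6 h settling period and read by One-Glo luminescence after 18 h.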

[18] = qHTS assay to identify small molecule agonists of the estrogen related receptor signaling pathway with the pleiotropic PPARgamma coactivator (PGC) from Tox21 10K library (AID 1224842); note: nearly all actives have a fitted effect of over 15% in size
Summary of the method: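 PGC/ERR reporter cell line, 2,000 cells per well, incubated 6 h at 37 C before 23 nL compound in DMSO was added. After 18 h at 37 C, One-Glo luminescence read following 30 min at room temperature.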

[19] = qHTS assay to identify small molecule antagonists of the estrogen related receptor (ERR) signaling pathway from Tox21 library (AID 1224848); note: nearly all actives have a fitted effect of over 50% in size
Summary of the method: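 Luminescent reporter read-out (ONE-Glo) from NTP's ERR cell line after 18 h treatment at 37 C with DMSO-dissolved Tox21 compounds; cells pre-plated 6 h beforehand at 2,000 per well.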

[20] = qHTS assay to identify small molecule agonists of the estrogen related receptor (ERR) signaling pathway from Tox21 library (AID 1224849; calls by dose curve; note: nearly all actives have a fitted effect of over 15% in size); conditions: ERR reporter cell line, ONE-Glo luciferase, 18 h; at 92.4 µM (top of the series) unless noted
Summary of the method: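 Agonist signal is luciferase luminescence from an ERR reporter cell line treated 18 h at 37 C with DMSO-dissolved compounds, read 30 min after ONE-Glo addition at room temperature.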
% is set by controls: 0 for no effect and ±100 for the full control effect.

Thyrotropin receptor (Homo sapiens), sequence (P16473 whole entry, looked up): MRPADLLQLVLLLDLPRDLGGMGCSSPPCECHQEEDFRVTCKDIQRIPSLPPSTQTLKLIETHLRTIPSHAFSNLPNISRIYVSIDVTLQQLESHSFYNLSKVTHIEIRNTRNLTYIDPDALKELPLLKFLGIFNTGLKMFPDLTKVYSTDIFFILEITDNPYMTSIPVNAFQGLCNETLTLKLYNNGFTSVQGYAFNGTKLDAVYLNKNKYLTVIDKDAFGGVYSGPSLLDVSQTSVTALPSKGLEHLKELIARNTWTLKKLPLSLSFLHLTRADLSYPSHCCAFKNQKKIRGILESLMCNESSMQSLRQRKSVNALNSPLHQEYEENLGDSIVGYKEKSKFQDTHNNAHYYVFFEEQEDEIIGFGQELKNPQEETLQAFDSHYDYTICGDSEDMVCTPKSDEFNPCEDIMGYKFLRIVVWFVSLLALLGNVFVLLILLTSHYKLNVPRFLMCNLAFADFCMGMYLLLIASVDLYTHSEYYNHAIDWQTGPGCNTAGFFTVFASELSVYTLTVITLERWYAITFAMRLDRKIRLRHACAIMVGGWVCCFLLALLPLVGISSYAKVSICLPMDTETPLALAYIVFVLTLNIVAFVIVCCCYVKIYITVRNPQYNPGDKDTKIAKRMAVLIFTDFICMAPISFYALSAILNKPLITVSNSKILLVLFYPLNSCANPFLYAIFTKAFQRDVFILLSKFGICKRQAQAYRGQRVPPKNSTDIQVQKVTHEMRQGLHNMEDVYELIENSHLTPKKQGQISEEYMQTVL
Luciferin 4-monooxygenase (Photinus pyralis), sequence (P08659 whole entry, looked up): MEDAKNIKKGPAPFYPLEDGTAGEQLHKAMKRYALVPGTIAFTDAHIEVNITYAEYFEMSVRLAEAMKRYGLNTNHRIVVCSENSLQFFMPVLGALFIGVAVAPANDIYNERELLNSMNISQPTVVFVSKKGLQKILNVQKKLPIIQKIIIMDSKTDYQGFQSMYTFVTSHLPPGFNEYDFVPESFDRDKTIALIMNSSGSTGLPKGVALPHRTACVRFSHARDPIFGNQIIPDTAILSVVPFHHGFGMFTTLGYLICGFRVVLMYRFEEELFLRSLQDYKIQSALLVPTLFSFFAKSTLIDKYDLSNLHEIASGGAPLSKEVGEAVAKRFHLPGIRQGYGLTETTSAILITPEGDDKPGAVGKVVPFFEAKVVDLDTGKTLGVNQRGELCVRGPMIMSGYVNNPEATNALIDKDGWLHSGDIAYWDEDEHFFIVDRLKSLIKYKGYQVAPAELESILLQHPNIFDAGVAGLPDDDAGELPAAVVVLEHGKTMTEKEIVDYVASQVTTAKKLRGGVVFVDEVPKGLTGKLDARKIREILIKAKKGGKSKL
Nuclear receptor subfamily 1 group I member 3 (Homo sapiens), sequence (Q14994 whole entry, looked up): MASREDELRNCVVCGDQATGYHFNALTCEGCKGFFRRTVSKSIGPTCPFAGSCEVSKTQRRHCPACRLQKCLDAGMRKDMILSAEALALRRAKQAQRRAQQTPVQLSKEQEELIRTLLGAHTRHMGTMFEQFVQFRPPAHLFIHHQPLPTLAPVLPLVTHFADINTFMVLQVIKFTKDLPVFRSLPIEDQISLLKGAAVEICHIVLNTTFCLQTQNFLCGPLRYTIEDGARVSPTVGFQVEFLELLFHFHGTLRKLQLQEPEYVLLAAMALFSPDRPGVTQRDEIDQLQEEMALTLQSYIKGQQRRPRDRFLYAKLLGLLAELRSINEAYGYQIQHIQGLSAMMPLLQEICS

C=C(C)C(=O)NCCCN(C)C
inactive: Potency [1] | Potency [2] | outcome [3] | outcome [4] | Potency [5] | outcome [6] | outcome [7] | Potency [8] | outcome [9] | Potency [10] | Potency [11] | Potency [12]

C#CC(O)CCCCC (configuration not stated)
inactive: Potency [1] | Potency [2] | outcome [3] | Potency [13] | outcome [4] | outcome [14] | outcome [6] | outcome [7] | Potency [8] | outcome [9] | Potency [10] | Potency [11] | Potency [12]

COc1ccc(COC=O)cc1
inactive: Potency [1] | outcome [3] | outcome [15] | Potency [16] | Potency [13] | outcome [4] | Potency [17] | Potency [18] | outcome [14] | Potency [5] | outcome [6] | Potency [19] | activity change, positive = activation [20] -0.945% | outcome [9] | Potency [10] | Potency [11] | Potency [12]

O=C(O)CCNC(=O)c1ccc(N=Nc2ccc(O)c(C(=O)O)c2)cc1
active: Potency [2] 30.9 µM
inactive: outcome [3] | outcome [15] | Potency [16] | Potency [13] | outcome [4] | outcome [14] | Potency [5] | outcome [7] | Potency [8] | outcome [9] | Potency [10] | Potency [11]

CC(=O)CCc1ccc(O)cc1
inactive: Potency [1] | outcome [3] | outcome [15] | outcome [4] | outcome [14] | Potency [5] | outcome [7] | Potency [8] | outcome [9] | Potency [10] | Potency [11] | Potency [12]

c1ccc2cnncc2c1
inactive: Potency [1] | outcome [3] | outcome [15] | outcome [4] | Potency [18] | outcome [14] | Potency [5] | outcome [6] | Potency [8] | Potency [19] | activity change, positive = activation [20] -2.66% | outcome [9] | Potency [11]
active: Potency [17] 27.4 µM

Cc1ccc(N)cc1[N+](=O)[O-]
inactive: Potency [2] | outcome [3] | outcome [15] | Potency [13] | outcome [14] | Potency [5] | Potency [8] | Potency [10] | Potency [11] | Potency [12]

CCn1cc(C(=O)O)c(=O)c2cc(F)c(N3CCN(C)CC3)cc21
inactive: viability change, negative = cytotoxic [1] 3.25% [at 19 µM] | viability change, negative = cytotoxic [3] 2.39% [at 19 µM] | activity change, negative = cytotoxicity [15] 2.92% [at 19 µM] | viability change, negative = cytotoxic [4] 8.09% [at 19 µM] | activation [14] -0.535% [at 19 µM] | activation (H2AX phosphorylation) [6] -0.959% [at 31.6 µM] | activation [7] -0.496% [at 15.8 µM] | activity change, negative = cytotoxicity [8] -2.01% [at 31.6 µM] | activity change, negative = cytotoxic [10] 4.88% [at 15.8 µM] | cytotoxicity [11] -2.39% [at 15.8 µM] | activity change, negative = cytotoxic [12] 1.6% [at 15.8 µM]

CC1(C)SC(C)(C)SC(C)(C)S1
inactive: Potency [1] | outcome [3] | outcome [15] | outcome [4] | Potency [17] | Potency [18] | outcome [14] | Potency [5] | outcome [6] | outcome [7] | Potency [8] | Potency [19] | activity change, positive = activation [20] -8.06% | outcome [9] | Potency [11]
